Most compounds without a hit are left out; they make up all but 12% or so of the library.
BAZ2B block: blocks human BAZ2B. AID 504333. 360,000 compounds, 4.4% hits. Q9UIF8. AlphaScreen BAZ2B-H3K14Ac peptide displacement. Potency, µM (top dose mostly 114 µM), most hits filed as inhibitors; also: nearly all actives have a fitted effect of over 60% in size
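BAZ2B (50 nM) with biotin-H3(5-23)K14Ac peptide (50 nM) in PBS pH 7.4, 0.01% Tween-20, preformed 30 min, then compound 30 min at room temperature; top concentration 110uM. AlphaScreen streptavidin donor/nickel chelate acceptor beads (10 ug/mL final), 20 min dark, signal read.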
Sfp inh: blocks B. subtilis Sfp PPTase activity; Biochemical Sfp PPTase activity, qHTS; Q9F4F7; Potency, µM, hits mostly inhibitors; 310,000 compounds, 3.5% hits;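 also: the enzyme is Sfp with the accession as filed and its product quenches rhodamine fluorescence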
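Compounds were incubated with enzyme (final 15 nM) for 15 min at room temperature before substrate addition started the reaction. Fluorescence at 525 nm excitation, 598 nm emission was recorded immediately and after 30 minutes.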
JMJD2A Tudor inh: blocks the human JMJD2A Tudor domain. O75164. AlphaScreen JMJD2A-Tudor / H3K4me3 peptide binding. Potency, µM (titrated, usually from 114 µM), actives largely listed as inhibitors. 390,000 compounds, 4.4% hits. AID 504339; also: nearly all actives have a fitted effect of over 50% in size
Target sequence (O75164 whole entry, looked up, the tested form may be a part): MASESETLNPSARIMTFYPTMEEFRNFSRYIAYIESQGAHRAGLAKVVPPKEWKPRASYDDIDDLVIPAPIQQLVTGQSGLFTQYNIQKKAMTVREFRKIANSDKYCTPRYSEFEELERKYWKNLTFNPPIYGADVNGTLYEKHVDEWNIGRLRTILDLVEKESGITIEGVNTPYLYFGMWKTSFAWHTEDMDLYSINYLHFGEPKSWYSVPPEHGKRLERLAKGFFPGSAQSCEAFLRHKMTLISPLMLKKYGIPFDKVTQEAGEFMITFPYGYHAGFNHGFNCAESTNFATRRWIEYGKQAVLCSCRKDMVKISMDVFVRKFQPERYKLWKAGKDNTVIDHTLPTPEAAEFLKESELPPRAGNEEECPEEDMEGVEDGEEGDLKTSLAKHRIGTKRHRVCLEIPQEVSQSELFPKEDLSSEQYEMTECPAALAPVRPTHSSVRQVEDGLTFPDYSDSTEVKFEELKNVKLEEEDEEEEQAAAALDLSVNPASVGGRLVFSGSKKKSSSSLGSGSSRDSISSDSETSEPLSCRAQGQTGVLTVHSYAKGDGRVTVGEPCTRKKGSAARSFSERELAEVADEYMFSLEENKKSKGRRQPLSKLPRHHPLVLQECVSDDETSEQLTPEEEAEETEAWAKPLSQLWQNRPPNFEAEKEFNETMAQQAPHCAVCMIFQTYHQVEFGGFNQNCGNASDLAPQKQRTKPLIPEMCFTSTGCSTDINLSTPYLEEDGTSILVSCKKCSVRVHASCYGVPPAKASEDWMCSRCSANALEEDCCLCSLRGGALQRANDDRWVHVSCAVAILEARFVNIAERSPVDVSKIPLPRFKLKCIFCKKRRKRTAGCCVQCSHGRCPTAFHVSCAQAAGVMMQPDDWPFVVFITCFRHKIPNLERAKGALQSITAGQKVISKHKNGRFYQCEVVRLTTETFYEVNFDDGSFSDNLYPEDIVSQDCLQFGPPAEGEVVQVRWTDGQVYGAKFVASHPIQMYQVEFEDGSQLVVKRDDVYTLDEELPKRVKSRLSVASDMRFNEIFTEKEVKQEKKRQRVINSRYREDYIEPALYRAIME
L3MBTL1 block: L3MBTL1 (human) inhibition. AlphaScreen L3MBTL1–H3K9me1 peptide binding. Potency, µM (titrated, usually from 57.1 µM), most hits filed as inhibitors. 230,000 compounds, 0.66% hits; also: nearly all actives have a fitted effect of over 60% in size
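L3MBTL1 (50 nM) pre-complexed 30 min with biotinylated H3(1-15)K9me1 peptide (75 nM), then compounds added for 30 min at room temperature; AlphaScreen streptavidin donor/nickel chelate acceptor beads (10 ug/mL final) read after 30 min dark incubation.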
G9a block: blocks human histone lysine methyltransferase G9a. Q96KQ7. G9a H3K9 monomethylation, AlphaScreen, 2 h. Potency, µM (highest dose often 102 µM), hits mostly inhibitors. 350,000 compounds, 8.8% hits. AID 504332; also: nearly all actives have a fitted effect of over 75% in size
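AlphaScreen read-out: biotin-H3K9 peptide (500 nM) methylation by 20 nM enzyme with 20 uM SAM, 2 h at room temperature after 15 min compound preincubation; anti-monomethyl H3K9 antibody plus donor/acceptor beads, 10 min dark.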
HP1b chromo inh: inhibitors of HP1-beta chromodomain binding to methylated histone tails | AID 540317 | AlphaScreen HP1-beta / biotin-H3K9me3 peptide binding | P83916 | 390,000 compounds, 0.56% hits | Potency, µM (doses to about 114 µM), hits mostly inhibitors; also: nearly all actives have a fitted effect of over 70% in size
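AlphaScreen: HP1-beta (50 nM) preformed 30 min with biotin-H3(1-18)K9me3 peptide (50 nM) in PBS pH 7.4, 0.01% Tween-20. Compound added for 30 min at RT, then streptavidin donor/nickel chelate acceptor beads (10 ug/mL) for 30 min.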
Hits are given with their value; n = inactive; u = inconclusive; x = no result shown; ! = not confirmed by another sample; [ ] = another dose, or the depositor's remark. Calls follow the shape of the dose curve; as a rule, active = well fitted curve in the direction sought with a large enough effect; inconclusive = small, poorly fitted or top-dose-only effect, or another doubt; inactive = no such curve, though single readings can be large; an effect the other way counts as inactive or inconclusive.

SMILES	BAZ2B block	Sfp inh	JMJD2A Tudor inh	L3MBTL1 block	G9a block	HP1b chromo inh
CN(C)c1ccc2nc3c(=O)[nH]c(=O)nc-3n(CC(O)C(O)C(O)CO)c2c1 (stereo not drawn)	40µM	n	n	x	50µM	u
O=C(NC1CCCCC1)C(c1cccs1)N(C(=O)c1ccccn1)c1ccccc1 (stereo not drawn)	n	n	n	n	n	n
COc1ccc(C(CC(=O)NCc2ccccc2)N2Cc3ccccc3C2=O)cc1 (stereo not drawn)	n	x	n	x	n	n
CC/C=C\C/C=C\C/C=C\C/C=C\C/C=C\C/C=C\CCC(=O)NCCO	x	n	x	x	x	x
COc1ccc(C(=O)NCc2n[nH]c(=S)n2-c2ccccc2)cc1OC	n	56µM	6.3µM	x	u	n
CCOC(=O)C(Cc1ccc(NC(=O)/C(=C/c2ccccc2)NC(=O)c2ccccc2)cc1)N1C(=O)c2ccccc2C1=O (stereo not drawn)	n	n	n	n	n	n
COc1ccc(C(=O)Nc2c(O)ccc3ccccc23)cc1OC	x	x	n	x	x	n
COc1ncc2nc(-c3cccs3)c(=O)n(C)c2n1	x	n	x	x	n[0.501 µM]	x
O=S(=O)(Nc1nc2ccc(S(=O)(=O)N3CCCC3)cc2s1)c1ccc(F)cc1	u	n	n	x	39.8µM	n
COc1cc2c(cc1NC(=O)COc1cc(C)ccc1C)oc1ccccc12	n	x	n	x	n	n
Nc1nonc1N/N=C\c1ccccc1	n	n	n	n	n	n
CCn1ccc2cc(S(=O)(=O)N3CCC(C(=O)NCc4ccc(F)cc4)CC3)ccc21	n	x	n	x	n	n
CCOC(=O)CSc1ccc(C(=O)N2CCN(C)CC2)cc1[N+](=O)[O-]	n	n	n	x	44.7µM	n
Cc1ccc(OCc2cc(=O)n3c(-c4ccccc4)csc3n2)cc1	n	x	u	x	n	n
O=C(COc1ccc(Br)cc1)N1CCc2ccccc21	n	n	n	n	71µM	n
CCOc1ccc(-n2c(COc3ccc(C)cc3)nnc2SCC(N)=O)cc1	n	n	n	n	n	n
O=C(COC(=O)C1CCN(c2ccc(C(F)(F)F)cn2)CC1)NCc1ccc(F)cc1	n	x	n	n	n	n
N#CCCN1CCN(C(=S)c2ccc(-c3cc(Cl)ccc3Cl)o2)CC1	u	n	40µM	n	18µM	u
CCOc1ccccc1NC(=O)COC(=O)CN(C)S(=O)(=O)c1ccc(C)cc1	n	n	89.1µM	n	n	n
CCN(CC)CCN(C(=O)c1cc2c(ccc3ccccc32)oc1=O)c1nc2cc3c(cc2s1)OCCO3	u	40µM	n	x	x	n
COC(=O)c1ccc(NC(=S)N2CCC(C(N)=O)CC2)cc1	n	31.6µM	n	n	u	n
CCOC(=O)c1cc(-c2ccccc2)n(CC(=O)NC2CCC(C)CC2)c1C (stereo not drawn)	n	x	n	x	n	n
COC(=O)c1ccc(N2CCCCC2)c(NS(=O)(=O)c2ccc(C)cc2)c1	n	n	n	x	n	n
O=C(NC1CCCCC1)NC1CC2CCC(C1)N2C(=S)NCc1ccco1 (stereo not drawn)	n	44.7µM	n	n	n	n
C=CC[C@](C)(O)c1ccccc1	x	n	x	x	x	x
SMILES	BAZ2B block	Sfp inh	JMJD2A Tudor inh	L3MBTL1 block	G9a block	HP1b chromo inh
CC[C@H](C)[C@H](NC(=O)[C@H](Cc1ccccc1)NC(=O)[C@H](C)NC(=O)[C@H](CC(=O)O)NC(=O)[C@H](CCCCN)NC(=O)[C@H](CO)NC(=O)[C@@H]1CCCN1C(=O)[C@@H]1CCC(=O)N1)C(=O)NCC(=O)N[C@@H](CC(C)C)C(=O)N[C@@H](CCSC)C(N)=O	x	n	x	x	x	x
COc1ccc(C(=O)/C=C/c2ccc(O)cc2)c(O)c1C/C=C(\C)CCC=C(C)C	x	x	28µM	n	x	n
CCc1cccc(NC(=O)C(NS(=O)(=O)c2ccc3nc(C)sc3c2)C(C)C)c1 (stereo not drawn)	n	x	n	x	n	n
O=C(Oc1cccc2cccnc12)c1cccc(-n2cnnn2)c1	u	n	n	n[11.4 µM]	5.6µM	n
O=C(Nc1ccc(C(F)(F)F)cc1)c1ccccc1Br	n	n	35.5µM	x	n	n
O=c1[nH]c(SCc2c(F)cccc2Cl)nc2c1CCC2	n	x	n	x	n	n
Cc1ccc(/C=C2\SC(=S)N(CCCC(=O)Nc3ccccn3)C2=O)cc1	u	n	u	n	71µM	n
CCOc1ccccc1N1CCN(Cc2cnc(-c3ccccc3)[nH]2)CC1	u	n	n	n	u	n
O=C(O)C1=C(C2CCCCC2)C(=O)c2ccccc21	x	x	n	x	x	n
O=c1[nH]cnc2c1ncn2[C@H]1C[C@H](O)[C@@H](CO)O1	x	x	n	x	x	n
CCN(CC)c1ccc(NC(=O)c2ccccn2)cc1S(=O)(=O)Nc1ccccc1OC	u	x	56µM	n	2.5µM	u
Cc1ccc2nc3c(cc(C(N)=S)c(=N)n3CCCOC(C)C)c(=O)n2c1	n	44.7µM	u	n	22.4µM	u
CCOC(=O)C1Nc2ccc(Br)cc2C2C=CCC12 (stereo not drawn)	45µM	28µM	40µM	n	3.5µM	u
Cc1[nH]c2c(ccc3ccccc32)c1C1C(CCN)C1(C)C (stereo not drawn)	56µM	n	56µM	x	n	n
O=C(CN1C(=O)COc2ccc(S(=O)(=O)Nc3ccccc3)cc21)NCc1ccccc1Cl	n	x	n	x	u	n
CCOc1ccc(N2Nc3n[nH]c(N)c3N2)cc1	u	n	u	n	8.9µM	n
CCOC(=O)c1ccc2c(c1)sc1nc(-c3ccc(OCC)cc3)cn12	n	x	n	x	n	n
COc1ccc(CNc2ncnc3cc(OC)c(OC)cc23)cc1OC	n	n	n	n	44.7µM	n
Nc1ccc(O)c(-c2nc3ccccc3s2)c1	n	n	n	u	14µM	n
O=c1c2cc(F)ccc2sn1-c1ccc(F)cc1	10µM	x	20µM	n	n[0.501 µM]	n
COc1ccc(-n2c(Cc3cccn3C)nnc2SCC(=O)N2CCCc3ccccc32)cc1	u	n	u	n	44.7µM	n
CN(C)c1ccc(/C=C2\CCCc3c2nc2ccccc2c3C(=O)O)cc1	n	n	n	x	40µM	n
CCOc1ccc(OCC)c(NC(=O)CN(C)S(=O)(=O)c2ccc3[nH]c(=O)oc3c2)c1	n	x	n	x	n	n
CCN(CC)C(=O)[C@H]1CC(CC(=O)NC/C=C(\C)CCC=C(C)C)C(=O)N2CCc3c([nH]c4ccc(OC)cc34)[C@]12C (stereo partly drawn)	x	x	50µM	n	x	u
COc1ccc(OC)c(-c2c3c([nH]c(=S)c2C#N)CCCC3)c1	u	22.4µM	n	n[11.4 µM]	u	n
SMILES	BAZ2B block	Sfp inh	JMJD2A Tudor inh	L3MBTL1 block	G9a block	HP1b chromo inh
OCCCCC#Cc1c(-c2ccsc2)sc2ccccc12	n	n	n	n	n	n
Oc1cccc(NC(=S)Nc2ccccc2)c1	n	n	n	x	50µM	n
Cc1ccc(Cn2c(=O)n(-c3cc(C)cc(C)c3)c(=O)c3oc4ccccc4c32)cc1	n	x	n	x	n	n
Cc1cc(O)c(C(c2cccc(F)c2)N2CCN(c3ccccc3)CC2)c(=O)n1Cc1ccco1 (stereo not drawn)	n	x	u	x	u	n
CC(C)(C)c1cc(CNC2CS(=O)(=O)C[C@@H]2O)cc(C(C)(C)C)c1O (stereo partly drawn)	u	n	n	n	18µM	n
O=C(CN1CCOCC1)OCCCc1ccccc1	n	n	n	x	n[2.33 µM]	n
